Experimental data: PubChem BioAssay AID588591 (National Center for Advancing Translational Sciences (NCATS), 2011)
In all, about 390,000 compounds went through this assay and about 4,700 (1.2%) were called active. Not shown: some 4% with an inconclusive outcome. For the sample, actives were picked, then their nearest neighbours and some compounds at random. Unmarked numbers belong to inactive results. Calls follow the shape of the dose curve; as a rule, active = well fitted inhibition curve with a large enough effect; inconclusive = small, poorly fitted or top-dose-only effect, or another doubt; inactive = no such curve, though single readings can be large or run the other way.

biological target: DNA polymerase eta (Homo sapiens) (UniProt Q9Y253); assay: qHTS for Inhibitors of Polymerase Eta; conditions: recombinant Pol eta, fluorescent DNA replication assay; series mostly up to 114 µM; activity change, negative = inhibition: at the top concentration
How it was run: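 Pol eta (10 nM) was preincubated with compounds for 15 min at room temperature, after which fluorescent replication substrate (50 nM final) was added to start the reaction. Fluorescence was read kinetically at 0 and 10 min.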
% is scaled to controls: 0 for no effect and ±100 for the full control effect; potency is read from the fitted curve at half-maximal effect.

Chain of DNA polymerase eta (Homo sapiens) (Q9Y253 whole entry, looked up): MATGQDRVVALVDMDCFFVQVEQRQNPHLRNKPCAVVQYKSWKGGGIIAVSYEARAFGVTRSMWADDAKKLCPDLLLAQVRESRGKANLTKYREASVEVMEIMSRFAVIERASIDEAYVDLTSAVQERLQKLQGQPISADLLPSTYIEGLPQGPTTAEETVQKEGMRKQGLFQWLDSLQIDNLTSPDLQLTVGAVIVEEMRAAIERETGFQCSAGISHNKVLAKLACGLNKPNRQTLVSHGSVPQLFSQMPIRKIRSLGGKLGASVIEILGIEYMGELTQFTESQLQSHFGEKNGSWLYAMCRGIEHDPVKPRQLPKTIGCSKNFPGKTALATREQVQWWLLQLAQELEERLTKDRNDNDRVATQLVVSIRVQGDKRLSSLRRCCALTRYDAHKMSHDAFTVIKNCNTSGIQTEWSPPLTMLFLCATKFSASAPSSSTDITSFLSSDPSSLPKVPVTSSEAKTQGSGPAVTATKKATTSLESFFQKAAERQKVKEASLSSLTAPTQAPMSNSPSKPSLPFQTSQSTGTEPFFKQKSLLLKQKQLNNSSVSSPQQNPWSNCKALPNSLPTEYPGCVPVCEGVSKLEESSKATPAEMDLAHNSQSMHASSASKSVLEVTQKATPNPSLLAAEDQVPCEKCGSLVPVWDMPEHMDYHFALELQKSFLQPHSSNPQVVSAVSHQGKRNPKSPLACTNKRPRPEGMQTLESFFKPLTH

| SMILES | Potency | activity change, negative = inhibition [%] |
| --- | --- | --- |
| CCOc1ccc(NC(=O)c2cn(C3CCCCC3)c(=O)c3c2c2ccccc2n3C)cc1 |  | -24.7 |
| CC(=O)c1cccc(Nc2ccc3cc(S(=O)(=O)N4CCC(C)CC4)ccc3n2)c1 |  | -25.7 |
| COc1ccc(OC)c(CCNC(=O)CCCn2c(=O)c3cccn3c3cccnc32)c1 |  | -8.68 |
| C=CCn1c(=O)c(C(=O)NCc2ccc3c(c2)OCO3)c(O)c2ccccc21 |  | -4.62 |
| CC1=C(c2ccc(C)cc2)S(=O)(=O)NC1=NCCCN1CCN(c2cc(C)ccc2C)CC1 |  | -7.86 |
| COc1cc(OC)c(NC(=O)c2cc(S(=O)(=O)N3CCCC3)cn2C)cc1Cl |  | -11.9 |
| Cc1cc(C)cc(NC(=O)Cc2csc(C)n2)c1 |  | -1.34 |
| COc1ccc(N2C(=O)CC(Nc3ccc(F)cc3)C2=O)c([N+](=O)[O-])c1 (configuration not stated) |  | 4.19 |
| CCC(=O)N1CCc2cc(Br)cc(S(=O)(=O)CCC(=O)N3CCN(c4ccc(F)cc4)CC3)c21 |  | -12.4 |
| CCCOc1cccc(C(=O)Nc2cccc(NC(=O)c3ccc(C(C)(C)C)cc3)c2)c1 |  | -20.1 |
| Cc1oc2c(c1C(=O)Nc1ccc(F)c(F)c1)C1=NCCN1C=N2 |  | -11.1 |
| Cc1ccc(OCC(=O)Nc2ccc3oc(=O)ccc3c2)cc1C |  | 2 |
| COC(=O)c1sccc1S(=O)(=O)N(CC(=O)Nc1ccc(C)c(F)c1)c1ccc(C)c(C)c1 |  | -16.4 |
| Cc1ccc(Cc2cncc(O)c2)cc1S(=O)(=O)O | 25.1 µM (active) |  |
| Cc1ccc(C)c(N2CCN(C(=O)Cn3ncc4c(=O)oc5ccc(C)cc5c43)CC2)c1 |  | -18.5 |
| COc1ccc(CCNS(=O)(=O)c2cc(-c3cc(C)no3)ccc2C)cc1OC |  | -9.95 |
| COc1ccc(Cl)cc1NC(=O)CCS(=O)(=O)c1ccc(Br)cc1 | 20 µM (active) |  |
| COC(=O)c1cccc(NC(=O)CSc2nc(C)cc(=O)[nH]2)c1 | 20 µM (active) |  |
| CC(C)(C)c1ccc(C(=O)NCC(c2ccco2)S(=O)(=O)c2ccc(F)cc2)cc1 (configuration not stated) |  | -19.1 |
| CN(C(=O)CSc1nnc(NC(=O)Nc2ccccc2)s1)c1ccccc1 |  | -5.03 |
| O=C(c1cnn(-c2ccc(F)cc2)c1-n1cccc1)N1CCN(c2ccc(F)cc2)CC1 |  | -8.06 |

| SMILES | Potency | activity change, negative = inhibition [%] |
| --- | --- | --- |
| Cc1sc(C2C(C#N)=C(N)N(c3cccc(Cl)c3)C3=C2C(=O)CCC3)cc1CN1CCOCC1 (configuration not stated) |  | -8.01 |
| Cc1cc(=O)c2cc(C(=O)Nc3cccc(C)c3C)ccc2[nH]1 |  | -0.315 |
| Cc1cc(C)c2nc(-c3ccco3)cc(C(=O)O)c2c1 | 22.4 µM (active) |  |
| COc1ccc(-c2nn3c(=O)cc(CN4CCN(C(=O)c5ccc(OC)c(OC)c5)CC4)nc3s2)cc1 |  | -13.7 |
| Cc1ccc(-n2ncc3c(NCCCn4ccnc4)ncnc32)cc1Cl |  | -18.1 |
| COc1ccccc1N1CCN(CCCNC(=O)c2cnn(-c3ccccc3Cl)c2C2CCN(C(=O)OC(C)(C)C)CC2)CC1 |  | -19.7 |
| CN(C(=O)CSc1nc2ccccc2n1Cc1ccccc1C#N)c1ccccc1 |  | -5.18 |
| NS(=O)(=O)c1ccc2nc(NC(=O)COc3ccccc3)sc2c1 |  | 5.57 |
| CCN(CC)CCCC(C)n1c2nc(=O)[nH]c(=O)c-2nc2cc(Cl)ccc21 (configuration not stated) | 31.6 µM (active) |  |
| COc1cccc2c(C)c(C(=O)O)[nH]c12 | 12.6 µM (active) |  |
| COc1ccc(Cn2ccc3nc(C)c(C(=O)Nc4ccc(C)c(F)c4)cc3c2=O)cc1 |  | -17.6 |
| COc1ccc(NC(=O)CSC2=Nc3ccccc3C3=NC(CC(=O)NCc4ccccc4OC)C(=O)N23)cc1Cl (configuration not stated) |  | -18.3 |
| CCOc1ccc(C(=O)Nc2ccc3nc4c(c(Nc5ccccc5OC)c3c2)CCCC4)cc1 |  | -17 |
| COC(=O)c1c(NC(=O)c2ccc(Cl)c(Cl)c2)sc2c1CCCC2 |  | -18.5 |
| CCOc1ccccc1NC(=O)COc1ccc(S(=O)(=O)N2CCCC2)cc1 |  | -8.27 |
| Fc1ccccc1Oc1ncnc2c1oc1ccccc12 |  | -14.1 |
| CC1CCN(C(=O)CSc2nnc(-c3ccco3)n2N)CC1 |  | -18.2 |
| O=C(NC1=CC(=O)c2ccccc2C1=O)c1ccccc1 | 89.1 µM (active) |  |
| COc1ccc(-c2nn(CC(=O)Nc3ccccc3F)c3c2cnc2ccc(F)cc23)cc1 |  | -15.8 |
| O=C(COC(=O)c1ccc(Br)o1)NC12CC3CC(CC(C3)C1)C2 |  | -19.7 |
| CCCNC(=O)C1CCN(c2nc3ccc(C)cc3[nH]2)CC1 |  | -9.68 |

| SMILES | Potency | activity change, negative = inhibition [%] |
| --- | --- | --- |
| CCOc1ccc(C(=O)N2CCN(CCc3ccccn3)CC2)cc1 |  | -6.77 |
| CCOc1ccccc1C(=O)Nc1ccc2c(c1)N(C)C(=O)c1ccccc1S2 | inactive |  |
| CCOC(=O)C1CCCN(C(=O)c2ccc(CS(=O)(=O)c3ccc(Br)cc3)o2)C1 (configuration not stated) |  | -7.23 |
| CCc1nc2cccnc2n1-c1ccc(C(=O)O)cc1 | 20 µM (active) |  |
| O=C(CCSCc1cccc(F)c1)NCc1ccccc1 |  | 11.9 |
| Cc1ccc(C(=O)O)cc1-c1ccc(/C=C2\SC(=O)N(CC(=O)Nc3ccc4c(c3)OCO4)C2=O)o1 | 4.47 µM (active) |  |
| CC1CCN(c2ccc(S(=O)(=O)Nc3cc(C(=O)O)cc(C(=O)O)c3)cc2[N+](=O)[O-])CC1 | 22.4 µM (active) |  |
| Cc1ccc(-c2cc(N)n(Cc3cccc(Cl)c3)n2)cc1 |  | -15.5 |
| Cc1cccc2c1-c1sc(C(=O)Nc3ccc(F)cc3F)cc1CO2 |  | -2.34 |
| CCOc1cc(C2c3c(-c4ccc(Br)cc4)n[nH]c3C(=O)N2c2ccc(Cl)cc2)ccc1O (configuration not stated) |  | -27.5 |
| O=C(Nc1cc(Cl)cc(Cl)c1)c1ccc2c(c1)N(Cc1cccc(Cl)c1)C(=O)c1ccccc1S2=O (configuration not stated) |  | -22.9 |
| Cc1cc(C)cc(NC(=O)CSc2oc(-c3ccccc3)nc2S(=O)(=O)c2ccc(Cl)cc2)c1 |  | -12.3 |
| CC(C)CCNC(=O)CSc1nc2ccccc2nc1Cc1ccc(Cl)cc1 |  | -7.28 |
| COc1ccc(NC(=O)c2ccco2)cc1NC(=O)COc1ccc(C)c(C)c1 | 89.1 µM (active) |  |
| O=C(CSc1nc2ccccc2c(=O)[nH]1)Nc1nc(-c2ccc(Br)cc2)cs1 | 5.01 µM (active) |  |
| CN(CCOc1ccccc1)Cc1nc2cc(Cl)ccc2c(=O)[nH]1 |  | -11.3 |
| COc1cccc(/C=N/Nc2ccc(S(=O)(=O)Nc3ccccc3C(=O)O)cc2[N+](=O)[O-])c1O | 17.8 µM (active) |  |
| COc1ccc(OC)c(NC(=O)C2CCN(S(=O)(=O)c3ccc(C)cc3)CC2)c1 |  | -15.4 |
| Cc1ccc(CN2CCC(CNC(=O)c3cnn(-c4ccccc4Cl)c3C3CCN(C(=O)OC(C)(C)C)CC3)CC2)cc1 |  | -19.5 |
| CSc1ccc(CCNC(=O)c2cnn(-c3ccccc3)c2-n2cccc2)cc1 |  | -21.5 |
